ERK EGF block: inhibitors of EGF-stimulated ERK signaling pathway. HEK293-V1b, EGF-stimulated phospho-ERK AlphaScreen. Potency, µM (titrated, usually from 11.5 µM), inactives show at the top dose activity change, negative = inhibition, most hits filed as inhibitors. 130,000 compounds, 0.41% hits. AID 1454; active means well fitted inhibition curve with a large enough effect;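 further: plate controls were stimulated vehicle wells for no effect and unstimulated vehicle basal for full effect; nearly all actives have a fitted effect of over 55% in size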
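Compounds are titrated over HEK293-V1b cells kept overnight in 1% FBS. After 30 min at 37C, EGF (25 nM final) triggers ERK phosphorylation for 5 min, measured by AlphaScreen in lysates.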
* = called active by the depositor; ! = a repeat was not active; [ ] = another dose, or the depositor's remark. The sample as a whole holds a higher share of hits than the screen did. Potency means the concentration at half of the fitted maximal effect.

SMILES	ERK EGF block
CC(=O)Oc1ccc(Cl)c2cccnc12	-1%
Cc1nn(C(C)(C)C)c(C)c1/C=N/OC(=O)Nc1ccc(Cl)c(Cl)c1	32µM*
CCC1/C=C/C=CCC(C)C(O)[C@@](C)(O)C(=O)C(C)C(O)C(C)C(=O)C(C)C(O)C(C)C=CC(=O)O[C@H]2C(C)C(CC1)O[C@]1(CCC(C)C(CC(C)O)O1)C2C (stereo not given in full)	19%
CC[C@@H]1CN2CCc3cc(OC)c(OC)cc3[C@H]2C[C@@H]1C[C@H]1NCCc2cc(OC)c(OC)cc21	-15%[25.7 µM]
CCC12CCCN3CCC4(c5ccc(OC)c(O)c5N(C(C)=O)C4CC1)C32 (stereo not given)	-14%
Cc1[nH]cnc1CCN	3%
CC[C@H](CO)NC(=O)[C@H]1C=C2c3cccc4[nH]cc(c34)C[C@@H]2N(C)C1	5%[25.7 µM]
CCCCC/C=C\C=C\[C@H](CCCCCCCC(=O)O)OO	-10%
CC1(C)C[C@H]2C=C(C=O)[C@]3(C=O)C[C@]3(C)[C@H]2C1	10µM*
c1ccc(N2CC[C@@]3(CCCNC3)C2)cc1	8%
C=C(CC1CC(O)[C@]2(C)OC3CC4OC5C[C@]6(C)O[C@]7(C)CCC8OC9C[C@]%10(C)OC%11C(C)=CC(=O)OC%11CC%10OC9C[C@@H](C)C8OC7CC6O[C@]5(C)C/C=C\C4OC3CC2O1)C(=O)O (stereo not given in full)	-12%[57.5 µM]
O=C1NC(=O)N(Cc2ccccc2)C(=O)/C1=C/c1cnc(-c2ccccc2)nc1	0%
C=C(C)C1Cc2c(ccc3c2OC2COc4cc(OC)c(OC)cc4C2C3=O)O1 (stereo not given)	8%
CCCN1CCCC2Cc3[nH]ncc3CC21 (stereo not given)	5%
COc1ccc(-c2nc3ccccc3c(=O)n2-c2ccc(OC)cc2)cc1	-13%
CC1Oc2cc3c(-c4c(O)cc(O)c5c(O)c6c(cc45)OC(C)C(C)C6=O)c(O)cc(O)c3c(O)c2C(=O)C1C (stereo not given)	16µM*
c1cc(CN2CCCC3(CCNCC3)C2)ccn1	8%
COc1cc2c(cc1O)C[C@H]1c3c(cc(OC)c(O)c3-2)CCN1C	3%
CC[C@@H]1CN2CCc3cc(OC)c(OC)cc3[C@@H]2C[C@@H]1C[C@H]1NCCc2cc(OC)c(OC)cc21	-7%
CN1CCN(c2ccc([N+](=O)[O-])c3no[n+]([O-])c23)CC1	10µM*
CC/C=C\C/C=C\C/C=C\C/C=C\C/C=C\CCCC(=O)NC(C)C(=O)O (stereo not given)	0%
O=C1CC2OCC=C3CN4CC[C@]56c7ccccc7N1[C@H]5[C@H]2C3C[C@H]46 (stereo not given in full)	21%
C[C@H]1O[C@@H](O[C@H]2[C@@H](O)C[C@H](O[C@H]3[C@@H](O)C[C@H](O[C@H]4CC[C@]5(C)C6CC[C@]7(C)[C@@H](C8=CC(=O)OC8)CC[C@]7(O)C6CC[C@@H]5C4)O[C@@H]3C)O[C@@H]2C)C[C@H](O)[C@@H]1O (stereo not given in full)	-5%
Cc1ccc2c(c1)=NC(=O)/C(=C/c1c(O)[nH]c(=O)[nH]c1=O)C=2	-8%[57.5 µM]
CCC1C(=O)OC[C@H]1Cc1cncn1C (stereo not given in full)	11%
SMILES	ERK EGF block
COc1ccc2c(c1OC)C(=O)O[C@H]2[C@H]1c2cc3c(cc2CCN1C)OCO3	-6%[25.7 µM]
CCOC(OCC)P(=O)(O)CCCN	-2%
CNC1C2CN3CCC(O2)C13 (stereo not given)	4%
O=c1[nH]c2ccccc2n1C1CCN(CCCC(c2ccc(F)cc2)c2ccc(F)cc2)CC1	25µM*!
O=C(CCCN1CCC2(CC1)C(=O)N(Cc1cccc(F)c1)CN2c1ccccc1)c1ccc(F)cc1	10%
C=CCNC(=S)Nc1ccc(OC(=O)Nc2ccc(Cl)c(Cl)c2)cc1	-16%[57.5 µM]
Clc1ccc(CS[C@@H](Cn2ccnc2)c2ccc(Cl)cc2Cl)cc1	2%[25.7 µM]
O=c1c2ccccc2nc(-c2ccccc2)n1-c1ccccc1	-8%[57.5 µM]
NC(CO)Cc1ccccc1 (stereo not given)	9%
c1ccc(Cn2ccnc2)cc1	-12%[57.5 µM]
COP(N)(=O)SC (stereo not given)	13%
C=C1C(=O)O[C@H]2C[C@@H](C)[C@@H]3C=CC(=O)[C@@]3(C)C[C@H]12	1%[57.5 µM]
C[C@@H](Cc1cccc(C(F)(F)F)c1)NCCCc1ccccc1	1%
CN1CCc2cc(O)cc3c2C1Cc1ccc(O)c(O)c1-3 (stereo not given)	17%
CN1CCN(c2ccc(S(C)(=O)=O)cc2[N+](=O)[O-])CC1	-3%
NC(N)=Nc1ccc2[nH]c3c(c2c1)C[C@]1(O)[C@@H]2Cc4ccc(O)c5c4[C@]1(CCN2CC1CC1)[C@@H]3O5	-10%
C[C@]12[C@H](O)CC3C(CC[C@@H]4C[C@@H](O)CC[C@]34C)[C@@]1(O)CC[C@@H]2C1=CC(=O)OC1 (stereo not given in full)	-13%
CN(C)C1C(=O)C(C(N)=O)=C(O)[C@@]2(O)C(=O)C3=C(O)c4c(O)ccc(Cl)c4[C@](C)(O)C3CC12 (stereo not given in full)	-4%
CC(C)CC(N)C1(c2ccc(Cl)cc2)CCC1 (stereo not given)	-12%
Clc1ccc(COC(Cn2ccnc2)c2ccc(Cl)cc2Cl)cc1 (stereo not given)	28µM*
Cc1ccc(NC(=O)c2snnc2C)cc1Cl	-40%
C=C1C(=O)O[C@@H]2C[C@@H](C)[C@@H]3C=CC(=O)[C@@]3(C)[C@@H](OC(=O)CC(=O)O[C@H]3[C@@H]4C(=C)C(=O)O[C@@H]4C[C@@H](C)[C@@H]4C=CC(=O)[C@]43C)[C@H]12	4.5µM*
CN(C(=O)Cc1ccc(Cl)c(Cl)c1)[C@H](CN1CCCC1)c1cccc(N=C=S)c1	4%
CC(=O)Oc1c2c(c(CC=C(C)C)c3c1C(=O)C1=CC4CC5C(C)(C)OC(C/C=C(\C)C(=O)O)(C4=O)[C@]15O3)OC(C)(CCC=C(C)C)C=C2 (stereo not given in full)	13µM*
C#C[C@@]1(O)CC[C@@H]2[C@@H]3CCC4=CC(=O)CC[C@@]4(C)[C@H]3CC[C@]21C	8%[25.7 µM]
SMILES	ERK EGF block
CC(=O)C1CCC2C3CCC4=CC(=O)CC[C@@]4(C)C3CC[C@]12C (stereo not given in full)	4%
CC(=O)N1CCN(c2ccc(OC[C@@H]3CO[C@@](Cn4ccnc4)(c4ccc(Cl)cc4Cl)O3)cc2)CC1	6%[25.7 µM]
C=C(C=O)C[C@@H]1C[C@H](O)C2OC3C[C@]4(C)OC5/C=C\CC6OC7C(CC=CCC6OC5CCCC4OC3CC2O1)OC1CC2OC3CC(=O)OC3C[C@@H](C)C[C@@]2(C)OC1C[C@@H]7C (stereo not given in full)	4µM*
O=C1Nc2cc(Cl)c(Cl)cc2N2CCNC[C@H]12	8%
CCNC(=O)[C@H]1O[C@@H](n2cnc3c(N)ncnc32)[C@H](O)[C@@H]1O	8.9µM*
CCNC(=O)[C@@H]1O[C@@H](n2cnc3c(N)ncnc32)[C@H](O)[C@H]1O	-14%
C[C@H](N)Cc1c[nH]c2ccc(OCc3cccs3)cc12	-2%

From PubChem BioAssay
